Most compounds without a hit are left out; they make up all but 6.3% or so of the library.
Gal4-VP16 FLuc: Gal4-VP16 reporter inhibition counter-screen; Drosophila S2 Gal4-VP16 UAS-luciferase, luminescence, 20 h; Potency, µM (top dose mostly 53.6 µM), without a hit: at the highest dose activity, negative = inhibition, hits mostly inhibitors; 3.5% of 310,000 active;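 further: Gal4-VP16 expression switched on by copper sulfate through the metallothionein promoter; on the % scale 0 is the no-effect control and ±100 the full control effect; nearly all actives have a fitted effect of over 50% in size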
ATXN2 expr inh: ATXN2 expression inhibition. HEK-293 ATXN2-luciferase reporter, luminescence, 24 h. Potency, µM (titrated, usually from 57 µM), inactives show at the top dose activity change, negative = inhibition, actives largely listed as inhibitors. 0.72% of 360,000 active; further: on the % scale 0 is the no-effect control and ±100 the full control effect; nearly all actives have a fitted effect of over 55% in size
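ATXN2-luciferase reporter cells (luciferase flanked by upstream and downstream ATXN2 gene portions) were treated 24 h at 37 °C with compounds at up to 57 uM. SteadyGlo luminescence gave expression; GF-AFC fluorescence gave viability.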
ATXN viability: cell viability loss in ATXN counter-screen. 0.49% of 400,000 active. AID 651635. Potency, µM (top dose mostly 56.7 µM), actives largely listed as cytotoxic. S2 cells (HEK-293 line with an ATXN2-luciferase reporter) viability, CellTiter-Fluor protease fluorescence, 24 h; further: nearly all actives have a fitted effect of over 40% in size
TGFb SMAD3 inh: TGF-b pathway inhibition; HepG2 CAGA-GFP TGF-b/SMAD3 reporter, GFP fluorescence, 18 h; TGF-beta stimulated, 500 pg/mL final; Potency, µM (titrated, usually from 46.1 µM), for inactives: at the top dose activity, negative = inhibition, hits mostly inhibitors; 1.2% of 410,000 active; further: on the % scale 0 is the no-effect control and ±100 the full control effect; nearly all actives have a fitted effect of over 65% in size
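Read-out: total well GFP (ex488/em500-530) summed from mean per-cell fluorescence. Cells: HEPG2 CAGA-GFP, 1% FBS DMEM, 18 h at 37 degrees C with 500 pg/mL final TGF-beta. Unstimulated wells served as the full-inhibition control; stimulated DMSO wells = 0%.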
HepG2 viability: kills HepG2 cells in TGF-b inhibitor counter-screen; HepG2 CAGA-GFP viability, ATP luminescence, 18 h; Potency, µM (highest dose often 46.1 µM), inactives show top-dose activity change, negative = cytotoxicity, hits mostly cytotoxic; 0.76% of 410,000 active; AID 588856
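HepG2 CAGA-GFP cells (1000/well, DMEM with 1% FBS) received compound, then TGF-beta at 500 pg/mL final, and were incubated 18 hours at 37 degrees C. Viability was read by CellTiter-Glo luminescence. Media-only wells were set as complete cell-killing and DMSO as no toxicity.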
RORg inh: inhibitors of mouse ROR gamma transcriptional activity. P51450. Drosophila S2 Gal4-RORgamma UAS-luciferase reporter, 20 h. Potency, µM (highest dose often 53.6 µM), for the others: top-dose activity change, negative = inhibition, usual class: inhibitors. 5.4% of 310,000 active; further: on the % scale 0 is the no-effect control and ±100 the full control effect; nearly all actives have a fitted effect of over 60% in size
Target sequence (P51450 whole entry, looked up, the tested form may be a part): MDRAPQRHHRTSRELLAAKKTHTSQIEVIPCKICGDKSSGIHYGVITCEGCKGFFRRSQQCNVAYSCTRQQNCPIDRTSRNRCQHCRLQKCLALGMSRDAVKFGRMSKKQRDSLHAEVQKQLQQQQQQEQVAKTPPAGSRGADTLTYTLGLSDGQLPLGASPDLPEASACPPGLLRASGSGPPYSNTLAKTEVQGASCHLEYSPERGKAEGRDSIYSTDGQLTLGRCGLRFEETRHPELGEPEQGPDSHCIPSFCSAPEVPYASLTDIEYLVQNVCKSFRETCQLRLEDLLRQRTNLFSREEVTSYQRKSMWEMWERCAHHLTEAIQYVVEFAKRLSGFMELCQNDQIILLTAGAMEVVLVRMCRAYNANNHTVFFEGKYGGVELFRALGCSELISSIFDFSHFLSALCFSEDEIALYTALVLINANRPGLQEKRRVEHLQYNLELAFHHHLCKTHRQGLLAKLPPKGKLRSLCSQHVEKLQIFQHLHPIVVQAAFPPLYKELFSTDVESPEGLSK
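ROR gamma transcriptional activity was tracked as Gal4-UAS luciferase output in stably transfected Drosophila Schneider cells, with compound added 1 hr before 700 uM copper sulfate induction and a 20 hr ambient-temperature incubation.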
An asterisk follows results filed as active; i = inactive; ? = inconclusive; . = no result given; [ ] = dose if it differs, or a comment. The call rests on the fitted dose curve; in most records, active means well fitted curve in the direction sought with a large enough effect; inconclusive means small, poorly fitted or top-dose-only effect, or another doubt; inactive means no such curve, though single readings can be large; an effect the other way counts as inactive or inconclusive. Potency means the concentration at half of the fitted maximal effect.

SMILES	Gal4-VP16 FLuc	ATXN2 expr inh	ATXN viability	TGFb SMAD3 inh	HepG2 viability	RORg inh
O=C(NNc1nc(-c2ccccc2)cs1)c1ccc(F)cc1	11.2µM*	-0.6%	i	5.0%	-23.6%	2µM*
CC(C)N(C(=O)[C@H]1CC(CC(=O)NCCC2=CCCCC2)C(=O)N2CCc3c([nH]c4ccccc34)[C@]12C)C(C)C (some centres undefined)	.	?	39.8µM*	?	-7.8%	.
CC(C)C[C@H](NC(=O)c1nc[nH]c1C(=O)N[C@@H](CC(C)C)C(=O)OC(C)(C)C)C(=O)OCc1ccccc1	7.08µM*	0.0%	?	?	-33.4%	5.01µM*
COc1ccc(/C=N\NC(=O)C2=NNC(=O)C2C)cc1 (centres undefined)	3.16µM*	2.4%	i	9.0%	-35.6%	12.6µM*
Cc1ccc(CNC(=O)CN2CCCN(Cc3ccc(F)cc3)S2(=O)=O)cc1	.	-1.0%	?	-25.9%	-12.9%	.
CCOc1ccc(NC(=S)NC(=O)c2cccnc2)c([N+](=O)[O-])c1	17.8µM*	13.0%	i	4.6%	-3.4%	20µM*
Cc1cccc2sc(N(CCCN(C)C)C(=O)COc3ccc(Cl)cc3)nc12	?	-37.6%	i	-25.1%	22.4µM*	?
O=C(Cc1ccccc1[N+](=O)[O-])NCCCc1ccccc1	-3.5%	33.6%	i	7.9%	9.9%	0.224µM*
Cc1cc(C)cc(C(=O)NCc2nc(-c3cccc(NC(=O)c4ccccn4)c3)oc2C)c1	.	.	i	.	.	.
CN(C)CCNC(=S)NC1CCCCC1	1.2%	.	i	-24.0%	-6.2%	-12.7%
COc1ccccc1C(C)NCC(=O)c1c(C)[nH]c2ccccc12 (centres undefined)	.	.	.	-9.3%	-25.1%	.
Cc1[nH]n(C(N)=S)c(=O)c1N=Nc1cc(-c2ccc(Br)cc2)[nH]n1	-9.2%	20.8%	i	1.4%	7.2%	1.58µM*
COc1ccc(C(=O)Nc2ccccc2N2CCOCC2)cc1S(=O)(=O)N1CCOCC1	.	.	.	-11.5%	-13.1%	.
C=CCN(CC=C)C(=S)NC(=O)c1ccc(OC)cc1	2.24µM*	-22.7%	i	-1.5%	-25.5%	0.891µM*
O=S(=O)(Nc1ncccn1)c1cc(Cl)ccc1Cl	1.3%	-8.5%	i	1.5%	-3.4%	-19.0%
COc1ccc(C(=O)NCCN2CCOCC2)c(OC)c1	-1.5%	-3.9%[11.3 µM]	i	8.2%	-4.0%	29.2%
COc1ccc(CC2S/C(=N/N=C/c3ccccc3O)NC2=O)cc1 (centres undefined)	?	?	?	7.94µM*	-51.3%	5.62µM*
CCOc1cc(C2c3c(n[nH]c3C)C(=O)N2c2ccc(C)cc2)ccc1O (centres undefined)	6.4%	41.5%	i	-7.2%	-14.2%	-17.6%
COc1cc2c(cc1OC)C(c1ccc(Cl)cc1)=NCC2	0.7%	.	?	?	-17.9%	-37.8%
O=C(N/N=C/C1CC=CCC1)c1ccc(Cl)cc1O (centres undefined)	10µM*	1.5%	i	1.2%	7.3%	12.6µM*
Cc1ccccc1Nc1nc(N)nc(CSc2nc3ccccc3s2)n1	-9.3%	6.5%	i	-5.8%	3.8%	?
S=C1NCN(C2CCCCC2)CN1c1ccccc1	?	.	i	-5.7%	-37.0%	22.4µM*
N#Cc1ccc(C(=O)Nc2nnc(-c3ccccn3)o2)cc1	0.891µM*	17.1%	i	-15.9%	-11.0%	1.26µM*
COc1ccc(N2CCN(C(=O)CSc3nnc4c(C)cc5ccccc5n34)CC2)cc1	-4.7%	-7.1%	i	0.0%	3.0%	-27.5%[10 µM]
C/C(=N\OCC(=O)N/N=C/c1ccc(C)cc1O)c1cccs1	2.82µM*	?	i	-6.8%	-10.2%	0.501µM*
O=C(Nc1nc(-c2ccccn2)cs1)C1CC1	?	-10.1%	?	-0.1%	-28.8%	15.8µM*
CCC/C=N/NC(=O)CNC(=O)c1ccccc1Cl	9.9%	6.2%	?	0.4%	-2.2%	-10.3%
COc1cccc(C2(CC(=O)N3CCC(c4nc5ccccc5o4)CC3)CC(=O)N(C)C2=O)c1 (centres undefined)	.	.	i	.	.	.
O=C(NCCN1CCC(n2c(=O)[nH]c3ccccc32)CC1)c1ccc(C(F)(F)F)cc1C(F)(F)F	.	-34.8%	?	.	.	.
COCc1c(C(=O)NC2CCCC2)cnn1-c1nccc(-c2cccs2)n1	.	.	i	.	.	.
